From PubChem BioAssay
VHR inh abs – inhibitors of human VHR1 phosphatase (DUSP3). P51452. recombinant VHR phosphatase, pNPP absorbance. inhibition, % at 13.3 µM. 0.52% of 290,000 active; in the data active = inhibition above about 50%
SARS 3CLpro inh – SARS-CoV 3CLpro protease inhibition. P0C6X7. 0.14% of 290,000 active. recombinant SARS-CoV 3CLpro, quenched FRET peptide cleavage. inhibition, % at 6 µM; in the data active = inhibition above about 12%
CCHFV vOTU inh – blocks the CCHF virus ovarian tumor domain protease; CCHFV vOTU protease, Pep-AMC fluorescence; inhibition, % at 11.5 µM; 0.55% of 370,000 active; AID 651958; note: 0% = vehicle wells with enzyme and 100% = no enzyme wells
GDH-TPI inh – GDH-TPI coupled enzyme inhibition counter-screen | 1.2% of 360,000 active | GDH-TPI coupled enzyme counterscreen, NADH absorbance | inhibition, % at 4.8 µM;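 note: 0% = DMSO wells and 100% = wells lacking the enzyme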
Mtb FBA inh – inhibitors of M. tuberculosis fructose-bisphosphate aldolase; P9WQA3; purified M. tuberculosis FBA, fluorescence read-out; inhibition, % at 1 µM; 2.3% of 360,000 active; in the data active = inhibition above about 27%;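 note: 0% = vehicle and 100% = reference inhibitor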
RecA splice inh – Mtb RecA intein splicing inhibition; AID 2221; inhibition, % (test concentration not listed); cell-free RecA intein splicing, fluorescence; 0.75% of 290,000 active; P9WHJ3; in the data active = inhibition above about 30%;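 note: 0% = vehicle wells and 100% = reference inhibitor control wells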
The depositor's hits bear a star; / = not tested or not shown; + = active, no number. Most compounds without a hit are left out; they make up all but 4.7% or so of the library. Cut-off read from the data, not from the text of the source, unless noted: active = inhibition above about 30%; inactive = the rest.

SMILES | VHR inh abs | SARS 3CLpro inh | CCHFV vOTU inh | GDH-TPI inh | Mtb FBA inh | RecA splice inh
CCn1c(=O)c(=O)[nH]c2cc(C(=O)NC3CCCc4ccccc43)ccc21 (stereo unspecified) | 4 | 1 | -1 | 31* | 5 | /
COc1ccc(C(=O)NCCN2C(=O)S/C(=C\c3cccnc3)C2=O)c(OC)c1OC | 1 | 3 | -19 | 33* | -1 | 10
COc1cc2c(c(OC)c1OC)-c1ccc(OC)c(=O)cc1C(NC(C)=O)CC2 (stereo unspecified) | 16 | 2 | 14 | 17 | -6 | -3
CSc1ccc(CN2CCN(C(=O)Cc3ccccc3)CC2)cc1 | / | / | 4 | 31* | 2 | 0
COC(=O)[C@]12C[C@H](CC(=O)NCc3cccc4ccccc34)C(=O)N(Cc3ccc(Cl)cc3Cl)C1=C[C@H](C(C)C)O[C@@H]2C1CC1 | / | / | 19 | / | / | /
Cc1ccc(S(=O)(=O)Oc2ccc(C3C4=C(CCCC4=O)OC4=C3C(=O)CCC4)cc2)cc1 | 32 | 3 | 16 | 13 | 4 | -1
CC1(C(=O)NCc2cccc3ccccc23)CCN1Cc1ccc2ccccc2c1 (stereo unspecified) | / | / | 4 | -4 | 1 | /
CCC1=CC(c2ccccc2)n2ncnc2N1 (stereo unspecified) | / | / | -25 | 12 | 35* | -6
CC(C)(C)S(=O)(=O)N1Cc2cc(CO)ccc2[C@@H]1CCO | / | / | 13 | / | / | /
COC(=O)/C(=C\c1c[nH]c2ccccc12)NC(C)=O | 16 | -4 | 6 | 39* | 1 | 0
Cc1ccc2c(c1)COc1c3ccc(C(=O)N[C@@H](CO)C(C)C)cc3nn1-2 | -8 | / | -17 | 21 | 33* | 0
COc1ccc(CCn2c(=N)c(S(=O)(=O)c3ccc(C)cc3)cc3c(=O)n4ccccc4nc32)cc1 | -14 | 5 | 10 | 6 | 6 | -14
Cc1nc2ccccn2c1C(=O)N/N=C/c1ccc2c(c1)OCO2 | 2 | -3 | 12 | 42* | -1 | -3
CCC1CCCCN1S(=O)(=O)c1ccc(NC(=O)C2CC(=O)N(C(C)(C)C)C2)cc1 (stereo unspecified) | / | / | 2 | 11 | -1 | /
Nc1nc2nccc(-c3ccco3)n2n1 | 24 | 1 | -141 | 21 | + | /
COc1c(/C=N/Nc2ccc(C(=O)O)cc2)c(CCN(C)C(C)=O)cc2c1OCO2 | 13 | -1 | 7 | 37* | -2 | -3
CN1CC=C2C(C#N)=C(N)C(C#N)(C#N)C(CCc3ccccc3)C2C1 (stereo unspecified) | 6 | 3 | / | 0 | 39* | -22
COC(=O)[C@]12CCCCC=C1N(Cc1ccc(Cl)cc1Cl)C(=O)[C@H](CC(=O)NCCC(C)C)C2 | / | / | 18 | / | / | /
Nc1c(C(=O)NCCN2CCOCC2)c2nc3ccccc3nc2n1-c1ccccc1 | 1 | -8 | -145 | 28 | 149* | -498
Cc1ccccc1N=Nc1c(N)[nH]n(-c2ccccc2)c1=O | / | / | 6 | / | / | /
Cc1[nH]c(=O)[nH]c(=O)c1S(=O)(=O)Nc1ccc(F)cc1Cl | 27 | -3 | -14 | 0 | 1 | 0
CCCCN1CC(COCc2ccccc2)Oc2cccc(Oc3ccc(F)cc3OC)c2S1(=O)=O (stereo unspecified) | / | / | 5 | / | / | /
CCc1cc(=O)oc2c3c(cc(OCC(=O)NCCC(=O)O)c12)OC(C)(C)CC3 | 21 | 2 | -185 | 12 | 177* | -4
CC(C)(C)S(=O)N1C[C@@H]2CC(=O)C=C2[C@H]1CCO (stereo partly specified) | / | / | -8 | / | / | /
CC(=O)Nc1ccc(-c2ccnc3c2CC(C)(C(=O)Nc2ccc(Cl)c(C(F)(F)F)c2)O3)cc1 (stereo unspecified) | / | / | 8 | 13 | 3 | /
SMILES | VHR inh abs | SARS 3CLpro inh | CCHFV vOTU inh | GDH-TPI inh | Mtb FBA inh | RecA splice inh
COc1ccc(/C=N/Nc2nc3ccccc3c(=O)n2-c2ccccc2)cc1OC | 1 | -2 | 13 | 60* | -3 | -1
O=C(c1ccco1)c1coc2c1cc(O)c1ccccc12 | 18 | 1 | 18 | 10 | 3 | 45*
CCCCOc1ccc(N2C(=O)C(C)CNC2=S)cc1 (stereo unspecified) | / | / | 3 | 3 | 3 | /
CN(C)S(=O)(=O)c1cccc(NC(=O)c2cc3c(=O)n4ccccc4nc3s2)c1 | -3 | -6 | -10 | 10 | 5 | -15
COC(=O)c1c(N)n(Cc2ccc(OC)cc2)c2nc3ccccc3nc12 | 48 | 3 | -202 | 2 | 159* | /
O=C(NCCNS(=O)(=O)c1ccccc1)c1ccc([N+](=O)[O-])cc1 | 58* | 0 | 5 | 14 | 2 | /
COc1cc(-c2nnc(-c3ccco3)o2)ccc1OCc1ccccc1 | 13 | 4 | -5 | 8 | 121* | 0
CC(=O)c1ccc(N2CCN(c3ccc(S(=O)(=O)NCCCN(C)C)cc3[N+](=O)[O-])CC2)cc1 | 9 | -2 | 15 | 57* | -4 | 0
